Among the data in ChEMBL document CHEMBL4513216, “Probing the Open Global Health Chemical Diversity Library for Multistage-Active Starting Points for Next-Generation Antimalarials” (ACS Infect Dis, 2020) are INHIBITION values, retold here.

SMILES strings stand for the structures. In all, about 69,000 compounds went through this assay and about 8,600 (12%) showed an effect of 50% or more. What follows is part of a selection rich in strong results, with near analogues and random picks from the rest.

The experiment deals with Plasmodium berghei. Nature of the experiment: Screen against P. berghei liver stage (PbLuc), transformed with Luciferase, at 10uM. The format is functional, HepG2. To be noted: tested at 10 uM.
In the case of `CCc1cc(N2CCCC(CC)(C(=O)O)C2)nc(N2CCOCC2)n1` (centres undefined), the INHIBITION is recorded as 39.6%.

`NCc1ccc(Oc2cccc(Cl)c2Cl)cc1`: the INHIBITION came out at 13.2%.

On to `Cc1cc(C)c2[nH]c(C(=O)NCCN3CCOC3=O)c(C)c2c1`, for which the INHIBITION is recorded as 24%.

On to `CC(c1ccco1)N(C)C(=O)NCCOc1ccc(C#N)cc1` (centres undefined), for which the INHIBITION is given as 5.94%.

As to `CCNC(=O)NCCCn1nc2ccccn2c1=O`, the INHIBITION is given as -12.2%.

For the compound `Cc1occc(=O)c1OCc1noc(C(=O)NCC2CC2)n1`, the INHIBITION was found to be 33.5%.

As to `CCn1nc(C)c(CN(CCCOC)Cc2ccccn2)c1C`, the INHIBITION is listed as 41.5%.

As for `CC(C)(C)c1nc(CN2CCC(c3ccnn3CCO)CC2)no1`, the INHIBITION worked out at -17%.

Turning to `CCOC(=O)CN1CCC2(CCCN(CCOc3ccccc3)C2)C1` (centres undefined), the INHIBITION is reported as 21.1%.

Turning to `N#Cc1ccsc1N1CCC(Sc2ncc[nH]2)C1=O` (centres undefined), the INHIBITION is 27.6%.

Regarding `CCNC(=O)C1CCN(Cc2ccc(C(=O)Nc3nnc(C)s3)cc2)C1` (centres undefined), the INHIBITION is on record as 57.35%.

On to `c1cc(-c2cnc(NC3CC3)nc2[C@H]2CCCO2)ccn1`, for which the INHIBITION is -12.3%.

Consider `Cc1noc(CC2CCN(C(=O)C(c3ccccc3C)N(C)C)CC2)n1` (centres undefined), for which the INHIBITION was determined as -21.1%.

`CNS(=O)(=O)c1ccc(C(=O)N2CCCC2c2ccncc2)o1` (centres undefined): the INHIBITION is recorded as 36.1%.

`CC1CCN(C(=O)C(C)Oc2ccc3c(c2)OCO3)CC1` (centres undefined): the INHIBITION is reported as -20.5%.

Turning to `COc1ccc(C2CCCN2C(=O)c2cc(C(C)C)on2)cc1` (centres undefined), the INHIBITION was determined as -75.1%.

For the compound `CNC(=O)CS(=O)(=O)C1CCN(S(=O)(=O)c2ccccc2Br)CC1`, the INHIBITION was determined as -26.6%.

For the compound `CCn1cc(-c2cc(C(F)F)n3nc(CC(=O)O)nc3n2)cn1`, the INHIBITION stood at 53%.

As for `COc1ccc(N2CCN(C(=O)C3[C@H]4CNC[C@@H]34)CC2(C)C)cc1` (some centres undefined), the INHIBITION was determined as 35.3%.

Regarding `Cn1ncc2c(N[C@@H]3CS(=O)(=O)C[C@H]3O)nc(C(C)(C)C)nc21`, the INHIBITION was 54.4%.

Regarding `CCc1ncc(C(=O)NCCNc2ncnc3sccc23)s1`, the INHIBITION was 96%.

Consider `N#Cc1c(C2CC2)cc(-c2ccc(O)cc2)nc1N`, for which the INHIBITION was -14.9%.

As to `CN(C)c1cc(C2CCCN(S(=O)(=O)c3cn(C)cn3)C2)ccn1` (centres undefined), the INHIBITION was -44.2%.

Turning to `Cc1nc(C)c(C(C)NCc2c(C)nn(C)c2N(C)C)s1` (centres undefined), the INHIBITION is -15.1%.

Turning to `CCN1CCCC(NC(=O)c2ccc(C)[nH]c2=O)C1` (centres undefined), the INHIBITION is reported as 55.5%.

Take `OC1CCN(Cc2cc3c(cc2Br)OCCO3)CC1`: the INHIBITION came out at 28.3%.

Turning to `CCn1c(C)cc(C(=O)N2CCC(NC(=O)c3cc(C)no3)CC2)c1C`, the INHIBITION is -7.36%.

With `COc1ccc2c(ccn2CC(=O)Nc2n[nH]c(C(C)C)n2)c1`, the INHIBITION was 35.7%.

Take `CC(C)Cc1nc(CN(C)CCOc2ccc(F)cc2)no1`: the INHIBITION was 59.4%.

`Cc1c[nH]nc1C1CCCCN1C(=O)CCn1nccc1C` (centres undefined): the INHIBITION came out at 57.5%.

For `COc1cc(N(C)Cc2cc(C(C)(C)C)n[nH]2)ncn1`, the INHIBITION came out at -45%.

On to `Cc1cnc(C(=O)N2C[C@@H]3[C@@H](C2)OCC(=O)N3CC2CCCC2)cn1`, for which the INHIBITION was determined as -18.5%.

`c1ccc2oc(C3CCN(Cc4ncon4)CC3)nc2c1`: the INHIBITION is recorded as 15.2%.

As for `CC(C)Nc1cccc(CC2CCN(S(C)(=O)=O)CC2)n1`, the INHIBITION is given as 41.2%.

Take `N#Cc1cnn(-c2ccc(C(=O)Nc3ccccn3)cc2)c1N`: the INHIBITION is 28.7%.

In the case of `Nc1nc2c(c(N3CCC(CCn4cccn4)CC3)n1)CCNCC2`, the INHIBITION was determined as 31.4%.

`COCCN1CCO[C@@H]2CN(Cc3ccccc3OC)C[C@@H]2C1`: the INHIBITION was 2.4%.

Consider `CC(C)c1nnc(NC(=O)N2CCCC2c2ccncc2)s1` (centres undefined), for which the INHIBITION stood at -32.3%.

Regarding `COc1ccc(Cl)cc1S(=O)(=O)N(C)CC(=O)Nc1ccon1`, the INHIBITION turned out to be -44.8%.

For the compound `COc1ccc(CNC2CCc3ncnn3C2)cc1OCCCC#N` (centres undefined), the INHIBITION is listed as 28.7%.

With `CC(=O)N1Cc2ccccc2OC2(CCN(C(=O)C3CCOC3)CC2)C1` (centres undefined), the INHIBITION is on record as 6.26%.

With `COc1ccccc1CNC(=O)C(C)N1CC(n2nc(C)cc2C)C1` (centres undefined), the INHIBITION was found to be 6.27%.

Take `COC(=O)CN1CCSC(c2ccccc2)C1` (centres undefined): the INHIBITION came to 48.2%.

In the case of `Cc1oncc1C(=O)NCC1(O)CCc2ccccc2C1` (centres undefined), the INHIBITION was 67.1%.

For `Cc1nc(C(=O)N2CCCC2c2cncc(CN3CCCC3)n2)co1` (centres undefined), the INHIBITION is recorded as -33.6%.

As to `Cc1ccc(OCC2CCCN(C(=O)CN3CCOCC3)C2)cc1` (centres undefined), the INHIBITION was 56.5%.

As for `COc1ncccc1C(=O)N1CCCC(n2ccnc2C)C1` (centres undefined), the INHIBITION turned out to be 54.7%.

Take `CS(=O)(=O)CCNC(=O)Nc1ccc(Cl)cc1-n1cccc1`: the INHIBITION was found to be 35.4%.

For the compound `O=C(CN1CCCC1Cn1cncn1)NCCOc1ccc(F)cc1` (centres undefined), the INHIBITION is 42.9%.

In the case of `COCCN1CCC(CNC(=O)C2(c3cc(C)cc(C)c3)CCC2)C1` (centres undefined), the INHIBITION came out at 40.9%.

In the case of `Cc1cccc(CN2C[C@@H]3COC[C@]3(CNC(=O)c3cccn3C)C2)n1`, the INHIBITION turned out to be -17.1%.

Take `Cc1nccn1-c1ccc(NC(=O)C2CCCN2CC2CC2)cc1` (centres undefined): the INHIBITION stood at 55.4%.

`Cc1cc(C)c(CNC(=O)NCCNc2ncccn2)c(=O)[nH]1`: the INHIBITION came to 25.7%.

Turning to `CCCn1nc2c(cc1=O)CN(Cc1ccccn1)CC2`, the INHIBITION amounted to 58.3%.

`Cn1nc(C2CCCN(Cc3cc(F)cc(F)c3)C2)c2nccnc21` (centres undefined): the INHIBITION was 36.4%.

With `Cc1cc(C)n(-c2ccc(C(C)NS(=O)(=O)CCCS(C)(=O)=O)cc2)n1` (centres undefined), the INHIBITION is 47.4%.

In the case of `CCn1nc(C)c2c1cnn2CC(=O)NC(C)c1cccc(OC)c1` (centres undefined), the INHIBITION was 49.9%.

For `CCn1nnc(NCc2ccccc2OCc2ccc(Cl)cc2)n1`, the INHIBITION came to -3.5%.

With `O=C(NCCn1ccc(-c2ccncc2)n1)c1ccncc1`, the INHIBITION worked out at 26.4%.

In the case of `O=C([C@H]1C[C@H]2CN(c3ncc(F)cn3)C[C@@H]1O2)N1CCOCC1`, the INHIBITION is 17.7%.

Turning to `Cc1nn(C)cc1CN1C[C@H]2CC[C@@H](C1)N(Cc1c(C)noc1C)C2=O`, the INHIBITION is -4.4%.

Turning to `CCCOc1cc(CNC(=O)Nc2ccc(C)cc2)ccn1`, the INHIBITION is listed as -14.5%.

Consider `Cc1nnc(CN2CCCC2c2ccc(C(C)(C)C)cc2)o1` (centres undefined), for which the INHIBITION is on record as 38.8%.

Turning to `Cc1nc(C)c(C(=O)N2CCc3c(C)cccc32)o1`, the INHIBITION turned out to be 5.91%.

For the compound `Cn1ccnc1CN1CCC2(CC(=O)N(c3cccc(F)c3)C2)C1` (centres undefined), the INHIBITION amounted to 25.3%.

In the case of `Cn1cc(C(=O)N2CC[C@@H]3[C@@H]2CCN3c2ncc(F)cn2)cn1`, the INHIBITION is listed as 2.4%.

For the compound `Cc1csc2ncnc(N3CCC(Cn4cc(C(C)(C)N)nn4)CC3)c12`, the INHIBITION is on record as 84.2%.

On to `CC(=O)Nc1ccc(CNC(=O)CNCc2snnc2C)cc1`, for which the INHIBITION is 52.2%.

For the compound `CCc1oc(C(=O)NCCSc2ncn[nH]2)cc1CN1CCCC1`, the INHIBITION is 37.9%.
